This passage reports max response results from PubChem BioAssay AID2314 (National Center for Advancing Translational Sciences (NCATS), 2010).

Out of some 300,000 compounds screened, about 37,000 (12%) were called active. The list comes from a sample in which actives are over-represented; it also holds similar structures and randomly drawn compounds. Values without a mark were called inactive. Cut-off read from the data, not from the text of the source: active = max response mostly above about 13% (no sharp cut-off); inactive = mostly below about 14%.

The nature of this experiment: Cycloheximide Counterscreen for Small Molecule Inhibitors of Shiga Toxin. Note: read at 38.3 µM for the half of the compounds with a filed dose; 0% is about no effect. The conditions noted are these: cell reporter, cycloheximide protein synthesis inhibition counterscreen; hits give high values.
Turning to `CCC(C)n1c(-c2cc(OC)c(OC)c(OC)c2)nc2nc3ccccc3nc21` (stereo not given), the max response was 5.57%.

Take `Cc1ccc(C(=O)Nc2ccc3c(c2)OCO3)cc1S(=O)(=O)N1CCCCC1`: the max response is 19.6% (active).

Turning to `COc1ccc(-n2cc(CN(C)Cc3n[nH]c(=O)[nH]3)c(-c3cccc(F)c3)n2)cc1`, the max response was 4.9%.

Turning to `CCc1nnc(NC(=O)Cc2cccs2)s1`, the max response is 1.7%.

Regarding `O=C(NCc1ccccc1Cl)C1CCN(c2ncnc3c2nc2n3CCCCC2)CC1`, the max response was 17%.

For the molecule `CC(=O)c1cccc(NC(=O)COc2ccc(S(=O)(=O)N3CCOCC3)cc2)c1`, the max response is 0.879%.

In the case of `Cc1ccc(Cl)cc1NC(=O)C1CCCN(c2cnccn2)C1` (stereo not given), the max response was -5.58%.

For the molecule `Cc1ccc(S(=O)(=O)Nc2nc3ccccc3s2)cc1[N+](=O)[O-]`, the max response is -1.91%.

With `CCOC(=O)/C(C#N)=C/c1cn(CCC(=O)O)nc1-c1ccc(Br)cc1`, the max response was -0.95%.

Turning to `CCCOc1ccc(CNC(=O)C2CCN(c3nn4c(=O)cc(C)nc4s3)CC2)cc1`, the max response is -3.96%.

On to `S=C(Nc1ccc(Br)cc1Cl)N1CCC2(CC1)OCCO2`, for which the max response is 20.3% (active).

As for `O=C(Nc1ccccc1N1CCOCC1)c1csc2c1CCCC2`, the max response was 8.7%.

For `CCc1nc(Nc2ccc(NC(C)=O)cc2)c2oc3ccccc3c2n1`, the max response was -3.08%.

Take `Cc1snc(SCc2c(F)cccc2Cl)c1C#N`: the max response is -2.84%.

Regarding `Cc1n[nH]c(=O)n1-c1ccc(C(C)C)cc1`, the max response was 4.16%.

As to `COc1ccc(NC(=S)N2CCc3cc(OC)c(OC)cc3C2)cc1`, the max response was 14.2%.

Turning to `O=C(CCN1C(=O)c2ccccc2C1=O)NCCN1CCOCC1`, the max response is -0.442%.

Turning to `COC(=O)c1cn(C(=O)c2ccc(Cl)cc2)c2ccccc12`, the max response was 10.5%.

As to `COc1ccc(CCNC(=O)C(=O)NCC2OCCN2S(=O)(=O)c2ccc(F)cc2)cc1OC` (stereo not given), the max response was 1.66%.

On to `CC(C)[C@H](NC(=O)OCc1ccccc1)C(=O)OCc1ccccc1`, for which the max response was -4.84%.

In the case of `COCCn1c(SCC(=O)Nc2nc(C)cs2)nnc1C(C)C`, the max response was -4.2%.

For the molecule `CC(C)C(=O)Nc1cccc(NC(=O)c2ccc([N+](=O)[O-])cc2Cl)c1`, the max response was 27.7% (active).

On to `O=C(O)CCCn1cc(NC(=O)COc2cccc(Cl)c2)cn1`, for which the max response is -1.65%.

Take `CCCS(=O)(=O)N1CCN=C1SCc1cccc(F)c1`: the max response is -1.71%.

`CC(=O)c1ccccc1OCc1ccc(C(=O)c2ccccc2)cc1`: the max response was 2.75%.

On to `S=C(c1ccc(-c2ccccc2)o1)N1CCCCC1`, for which the max response is 38.1% (active).

`CCn1ccnc1CN(C)C(=O)c1ccc2nc(Cc3ccc(OC)cc3)oc2c1`: the max response was -0.601%.

In the case of `CC(C)NS(=O)(=O)c1ccc(OCC(=O)Nc2ccc3c(c2)OCCO3)cc1`, the max response was 2.4%.

On to `COc1ccc(OCCCCN2CCC(C)CC2)cc1`, for which the max response was -5.4%.

For `Cc1noc(C)c1CCC(=O)N1CCCC(CO)(Cc2ccccc2)C1` (stereo not given), the max response was 30.9% (active).

As for `c1coc(CNc2ncnc3ccccc23)c1`, the max response was -1.39%.

For the molecule `CCOC(=O)CNc1nc(Cl)nc(Nc2ccccc2)n1`, the max response is 45.2% (active).

In the case of `C=CCn1c(=S)[nH]c2scc(-c3ccco3)c2c1=O`, the max response is -1.66%.

As for `CCOC(=O)N/N=C/c1cn(Cc2ccccc2Cl)c2ccccc12`, the max response was 4.93%.

Consider `O=C(O)c1cccnc1NC1CCCC1`, for which the max response was -2.86%.

On to `O=C(NCc1ccccn1)c1ccc2nc(-c3ccco3)c(-c3ccco3)nc2c1`, for which the max response is 0.719%.

Take `CCC(C)NC(=O)C1c2ccccc2C(=O)N1Cc1ccccc1` (stereo not given): the max response is 7.68%.

Regarding `COc1ccc(N(C(=O)c2ccc(C)cc2)S(=O)(=O)c2cccs2)cc1`, the max response was 10.9%.

As for `Cc1ccc(Nc2cc(C)nc3c(C)ccc([N+](=O)[O-])c23)cc1`, the max response is 0.487%.

In the case of `O=C(C(Cc1ccccc1)n1cccc1)N1CCN(C2CCCCC2)CC1` (stereo not given), the max response is -4.26%.

For `O=C(C1=C(O)C(=O)N(CCOCCO)C1c1ccccn1)c1cccs1` (stereo not given), the max response was 15.5% (active).

With `COC(=O)c1ccc(NC(=O)CSc2nnc(-c3ccncc3)n2C)cc1`, the max response is 0.526%.

`CC(OC(=O)c1ccccc1N1C(=O)C2C3CCC(C3)C2C1=O)C(=O)c1ccccc1` (stereo not given): the max response is -0.595%.

Turning to `COc1cc(OC)c(OC)cc1CN1CCN(C(=O)c2cccc3ccccc23)CC1`, the max response is -0.856%.

`CN(CC(=O)NCCN1CCOCC1)S(=O)(=O)c1ccc(F)cc1`: the max response is -1.49%.

For `N#C/C(=C/c1cccc([N+](=O)[O-])c1)c1nnc2n1CCCCC2`, the max response was -4.02%.

Turning to `O=C(CCCOc1ccc(Cl)cc1Cl)NNC(=O)C1CCC1`, the max response was 3.02%.

Take `CC(C)=CCCC(C)CN1CCC(n2nccc2NC(=O)c2ccccc2)CC1` (stereo not given): the max response was -5.01%.

For the molecule `CC(C)C(C(=O)NCc1ccco1)N(CC1CCCO1)C(=O)CNS(=O)(=O)c1ccc(F)cc1` (stereo not given), the max response was -6.69%.

On to `CCn1c2ccccc2c2cc(NC(=O)C/C(C)=N/NC(=O)c3ccccc3N)ccc21`, for which the max response is 39.3% (active).

For the molecule `O=C(Cc1ccccc1)Nc1cccc(C(=O)N/N=C/c2ccco2)c1`, the max response was 0.305%.

As to `O=C(COc1cc2oc(=O)c3c(c2cc1Cl)CCC3)NCCCN1CCOCC1`, the max response is 6.01%.

`Cc1ccc(S(=O)(=O)N(CC(=O)N2CCc3ccccc3C2)c2cccc(Cl)c2)cc1`: the max response is -3.56%.

Regarding `CCC(C)c1ccc(NC(=S)N2CCCC2)cc1` (stereo not given), the max response was 35.2% (active).

For `CCNC(=O)c1cnn(-c2ccccc2)c1-c1ccccc1`, the max response was -0.397%.

In the case of `Cc1ccc(NC(=S)N(Cc2ccco2)C(C)c2cccs2)cc1` (stereo not given), the max response is 15.6% (active).

Consider `CSc1nnc2ccc(-c3ccc(C)cc3)nn12`, for which the max response was 8.85%.

Regarding `CSC(=S)N/N=C/c1c[nH]c2ccccc12`, the max response is 19.8% (active).

On to `CCn1cc(CN2CCC(C(=O)Nc3cccc(-c4cccc(Cl)c4)c3)CC2)cn1`, for which the max response was -10.1%.

Regarding `COc1ccc(CC(=O)NC(C)CCc2ccccc2)cc1` (stereo not given), the max response is -0.862%.
